Reference: ChEMBL document CHEMBL1157539, “Thousands of chemical starting points for antimalarial lead identification” (Nature, 2010)

Experiments:
Format in all cases: functional
Plasmodium falciparum [1] = test: GSK_TCMDC: Inhibition of Plasmodium falciparum 3D7 in whole red blood cells, using parasite LDH activity as an index of growth. Test compounds present at 2uM
Plasmodium falciparum [2] = test: GSK_TCMDC: Inhibition of Plasmodium falciparum Dd2 in whole red blood cells, using parasite LDH activity as an index of growth. Test compounds present at 2uM
HepG2 = test: GSK_TCMDC: Percent inhibition of human HepG2 cell line. Test compounds present at 10uM.

| SMILES | Inhibition (Plasmodium falciparum [1]) [%] | Inhibition (Plasmodium falciparum [2]) [%] | Inhibition (HepG2) [%] |
| --- | --- | --- | --- |
| COc1ccc(NC(=O)CCNc2ccnc(NCCc3ccc(F)cc3)n2)cc1.O=C(O)C(F)(F)F | 94 | 5 | 4 |
| Cc1cnc(N2CCN(CCCN3CCCC3)CC2)nc1Oc1ccc(-n2ccnc2)cc1.O=C(O)C(F)(F)F | 99 | 82 | 12 |
| O=C(Nc1ccc(C(F)(F)F)cc1)NC1CCN(c2ccnc3cc(Cl)ccc23)CC1.O=C(O)C(F)(F)F | 100 | 74 | 22 |
| N#CC(c1ccc(Br)cc1)c1ccc2c(C(F)(F)F)cc(C(F)(F)F)nc2n1 (stereo not given) | 100 | 98 | 75 |
| COc1ccccc1CCC(C)(C)NC(=O)CC(CCc1ccccc1)Nc1ccc(C#N)c2ccccc12 (stereo not given) | 94 | 65 | 6 |
| O=C(Nc1ccc(-c2oc(C(=O)NCCc3cccc(Cl)c3)cc2-c2ccncc2)cc1)Nc1cccc(Cl)c1.O=C(O)C(F)(F)F | 99 | 84 | 13 |
| NCC(NC(=O)c1ccc(-c2c[nH]c3ncccc23)s1)c1ccccc1.O=CO (stereo not given) | 95 | 87 | 52 |
| CCN1CCN(Cc2c(O)ccc3c(=O)c(Oc4cc(C)cc(C)c4)c(C(F)(F)F)oc23)CC1 | 96 | 90 | 6 |
| CNCCNCc1cccc(-c2cccc(-c3nc4cc(C(F)(F)F)ccc4[nH]3)c2)c1.O=C(O)C(F)(F)F | 100 | 97 | 22 |
| CC(C)N(Cc1cnc2nc(N)nc(N)c2n1)c1ccc(Cl)c(Cl)c1 | 100 | 98 | 63 |
| Cl.N=C(N)Nc1ccc(OCCCCCOc2ccc(NC(=N)N)cc2Br)c(Br)c1 | 92 | 95 | 27 |
| Cl.N#Cc1ccc(NC(=O)c2ccc(Cc3ccc4c(c3)CCN(C3CCC3)CC4)cn2)cc1 | 91 | 2 | 66 |
| CC(=O)Nc1cccc(CNCc2ccc(-c3cnc(N4CCCC(C)(C)C4)nc3)cc2)c1.O=CO | 93 | 75 | 10 |
| CC(=O)NCCNc1nccc(N2CCc3ncnc(Nc4ccc(OCc5cccc(F)c5)c(Cl)c4)c3C2)n1 | 100 | 100 | 10 |
| CCc1ccc(C2CCN(CCCCNC(=O)c3ccc(-c4ccc(C#N)cc4)cc3)CC2)c(OCCO)c1.Cl | 94 | 61 | 24 |
| c1ccc(-c2cc(NCc3cccc4ccccc34)c3[nH]ncc3n2)cc1 | 93 | 5 | 7 |
| C=C[C@H]1CN2CC[C@H]1C[C@H]2[C@H](O)c1ccnc2ccc(OC)cc12.O.O=S(=O)(O)O | 97 | 22 | 0 |
| CC(C)c1ccc(S(=O)(=O)N(c2ccc3c(c2)OCO3)C2CCN(Cc3ccccc3)C2)cc1 (stereo not given) | 100 | 92 | 1 |
| O=C(O)C(F)(F)F.O=S(=O)(NCCN1CCCC1)c1ccc(-c2cccc(CNC3Cc4ccccc4C3)c2)s1 | 98 | 69 | 57 |
| COc1cccc(CNC(=O)NC2CCN(c3ccnc(Nc4cc(OC)c(OC)c(OC)c4)n3)C2)c1 (stereo not given) | 93 | 84 | 15 |
| CNCCNCc1cccc(-c2ccc(-c3nc4cccc(C)c4[nH]3)cc2)c1.O=C(O)C(F)(F)F | 98 | 21 | 17 |
| CCN(CC)CCN(Cc1ccc(-c2ccc(C(F)(F)F)cc2)cc1)C(=O)Cn1c(CCc2cccc(F)c2F)cc(=O)cc1-c1ccccc1 | 94 | 64 | 33 |
| Cc1nc(-c2ccc(C#N)cc2)sc1C(=O)NCCCCN1CCC(c2ccc3c(c2OCCO)CCCC3)CC1.Cl | 99 | 10 | 14 |
| CCOc1cc(C(C)C)ccc1N1CCN(CCCCNC(=O)c2ccc(NC(=O)c3ccc(Cl)cc3)cc2)CC1 | 100 | 97 | 28 |
| COc1ccc2nccc([C@@H](O)CN3CCC(NC(=O)C(c4cc5ccccc5s4)N4CCN(c5ccccc5OC)CC4)CC3)c2c1 (stereo not given in full) | 100 | 88 | 21 |
| O=C(O)C(F)(F)F.O=C1OC(c2ccccc2)(c2ccccn2)CN1C1CCN(Cc2cccn2-c2ccc(Cl)cc2)CC1 (stereo not given) | 99 | 98 | 21 |
| CN(C)CCN(C)Cc1ccc(-c2ccc3c(Nc4ccc(Oc5ccccn5)cc4)ccnc3c2)o1 | 100 | 100 | 16 |
| C=CCOC(=O)O[C@@H]1[C@@H](OC(=O)OCC=C)[C@@H](OC)O[C@H](COC(c2ccccc2)(c2ccccc2)c2ccccc2)[C@H]1OC(=O)OCC=C | 95 | 96 | 5 |
| Cn1cnc(CCNC(=O)c2cccc(-c3ccc(-c4nc5cc(F)ccc5[nH]4)cc3)c2)c1 | 88 | 5 | 26 |
| Br.CCCCCCCCc1c(C)nc(C)c(Br)c1O | 96 | 92 | 0 |
